Test results published in PubChem BioAssay (NCATS).
Several values for one entry are separate records, joined by “and”; a condition that tells them apart may be missing. Equal values may be shown once. Inconclusive results are not listed. Activity calls are given as the source filed them. Unless noted, calls follow the shape of the dose curve; as a rule, active = well fitted curve in the direction sought with a large enough effect; inconclusive = small, poorly fitted or top-dose-only effect, or another doubt; inactive = no such curve, though single readings can be large; an effect the other way counts as inactive or inconclusive.

Columns and labels:
[1] = molecular target: Alpha-galactosidase A (Homo sapiens) (UniProt P06280); test: Counterscreen for Glucocerebrosidase Inhibitors: qHTS Assay for Human alpha-Galactosidase at pH 4.5 (AID 992); also: 0% is about no effect
Sequence of Alpha-galactosidase A (Homo sapiens) (P06280 whole entry, looked up): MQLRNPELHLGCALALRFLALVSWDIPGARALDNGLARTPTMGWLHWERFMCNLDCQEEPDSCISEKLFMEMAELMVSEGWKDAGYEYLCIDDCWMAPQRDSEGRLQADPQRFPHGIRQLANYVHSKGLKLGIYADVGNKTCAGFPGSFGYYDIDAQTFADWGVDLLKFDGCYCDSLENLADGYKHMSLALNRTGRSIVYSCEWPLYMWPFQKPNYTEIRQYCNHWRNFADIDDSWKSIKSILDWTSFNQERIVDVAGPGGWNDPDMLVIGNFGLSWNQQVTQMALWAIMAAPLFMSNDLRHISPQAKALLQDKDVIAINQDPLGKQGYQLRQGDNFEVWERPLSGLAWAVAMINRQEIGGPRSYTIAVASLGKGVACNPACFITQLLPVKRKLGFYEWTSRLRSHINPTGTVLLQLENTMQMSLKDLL
How it was run: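 Concentration-response curves (0.7 nM to 77 uM final) were modeled with the Hill equation to give AC50. Reactions: 2 nM enzyme, 80 uM fluorogenic alpha-galactoside, pH 4.5 citric acid buffer, 20 min, room temperature.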

[2] = qHTS Assay for Lipid Storage Modulators (AID 1519; calls by dose curve; as to activity change, negative = inhibition: % is scaled to controls: 0 for no effect and ±100 for the full control effect); settings: Drosophila S3 cells, BODIPY lipid droplet/cell ratio, laser cytometry, cells loaded with oleic acid
How it was run: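 Cells seeded at 5,000 per well were treated with compounds over a concentration series and loaded with oleic acid (400 uM, as added). Lipid droplet fluorescence (488 nm excitation, 500-530 nm channel) was read by laser-scanning cytometry and normalized to 20 uM Triacsin C.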

[3] = molecular target: DNA repair nuclease/redox regulator APEX1 (Homo sapiens) (UniProt P27695); test: qHTS Validation Assay for Inhibitors of the Human Apurinic/apyrimidinic Endonuclease 1 (APE1) (AID 1705; also: potency is read from the fitted curve at half-maximal effect;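 as to activity change, negative = inhibition: TAMRA fluorescence gain over two minutes as APE1 cuts a quenched THF abasic duplex; % is scaled to controls: 0 for no effect and ±100 for the full control effect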)
Sequence of DNA repair nuclease/redox regulator APEX1 (Homo sapiens) (P27695 whole entry, looked up): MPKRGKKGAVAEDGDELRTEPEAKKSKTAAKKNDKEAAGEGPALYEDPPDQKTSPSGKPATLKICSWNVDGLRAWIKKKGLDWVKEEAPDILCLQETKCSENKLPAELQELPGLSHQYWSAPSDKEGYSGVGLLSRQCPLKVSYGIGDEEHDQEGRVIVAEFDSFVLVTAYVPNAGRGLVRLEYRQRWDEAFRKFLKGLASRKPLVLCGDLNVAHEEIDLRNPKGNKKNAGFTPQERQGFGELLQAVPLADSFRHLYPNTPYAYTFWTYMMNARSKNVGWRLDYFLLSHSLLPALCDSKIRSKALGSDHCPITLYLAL
How it was run: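 Endonuclease activity of human APE1 is followed as dequenching when the enzyme incises a tetrahydrofuran abasic site in a short duplex labelled 5'-TAMRA/3'-BHQ-2 (50 nM final), after 15 min enzyme–compound preincubation at room temperature.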

[4] = Counterscreen for APE1 Inhibitors: Fluorescent Dye Displacement Validation Assay (AID 1707);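 also: plate controls were ThO with dsDNA and no compound for no effect and ThO without dsDNA for full effect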
How it was run: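 Assay buffer: Tris-HCl pH7.5 with 50mM NaCl, 2 mM MgCl2, 0.01% Tween-20. Dye 250 nM, duplex 50 nM final. Readout: decrease in ThO endpoint fluorescence, 480 nm excitation, 540 nm emission.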

[5] = qHTS for differential inhibitors of proliferation of Plasmodium falciparum line 7G8 (AID 1815);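 also: parasite growth measured after three days of incubation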; also: potency is read from the fitted curve at half-maximal effect;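 as to activity change, negative = inhibition: plate controls were vehicle wells for no effect and reference inhibitor wells for full effect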
[6] = qHTS for differential inhibitors of proliferation of Plasmodium falciparum line 3D7 (AID 1876); also: potency is read from the fitted curve at half-maximal effect
[7] = qHTS for differential inhibitors of proliferation of Plasmodium falciparum line D10 (AID 1877);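 also: parasites grown with compound for 72 h before DNA staining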; also: potency is read from the fitted curve at half-maximal effect;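 as to activity change, negative = inhibition: plate controls were vehicle wells for no effect and reference inhibitor wells for full effect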
[8] = qHTS for differential inhibitors of proliferation of Plasmodium falciparum line Dd2 (AID 1882); settings: Potency: Plasmodium falciparum Dd2 proliferation inhibition; also: nearly all actives have a fitted effect of over 65% in size; also: potency is read from the fitted curve at half-maximal effect;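 as to activity change, negative = inhibition: plate controls were DMSO vehicle for no effect and 0.29 µM artemisinin for full effect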
How it was run: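 Dd2-infected erythrocytes (0.3% parasitemia, 2.5% hematocrit final) incubated with compound 72 h at 37 C, 5% CO2; lysed with saponin/Triton buffer containing SYBR Green I, incubated overnight in the dark, then read by fluorescence (485/535 nm). Normalized to 0.29 uM artemisinin and DMSO.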

[9] = qHTS for differential inhibitors of proliferation of Plasmodium falciparum line W2 (AID 1883); settings: Potency: Plasmodium falciparum W2 proliferation inhibition;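 also: parasites grown with compound for 72 h before lysis and staining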; also: potency is read from the fitted curve at half-maximal effect;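 as to activity change, negative = inhibition: 0% = vehicle wells and -100% = control inhibitor wells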
[10] = qHTS for differential inhibitors of proliferation of Plasmodium falciparum line HB3 (AID 1886); settings: Potency: Plasmodium falciparum HB3 proliferation inhibition;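 also: parasites grown with compound for 72 h before SYBR Green readout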; also: potency is read from the fitted curve at half-maximal effect;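 as to activity change, negative = inhibition: plate controls were vehicle for no effect and reference inhibitor for full effect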
[11] = molecular target: Endonuclease 4 (Escherichia coli (strain K12)) (UniProt P0A6C1); test: Counterscreen for APE1 Inhibitors: qHTS Validation Assay for Inhibitors of Endonuclease IV (AID 1708); also: % is scaled to controls: 0 for no effect and ±100 for the full control effect
How it was run: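 E. coli EndoIV at 2 nM final, preincubated 15 min at room temperature with compound, then 50 nM TAMRA/BHQ-2 THF abasic-site duplex added. Buffer: 50 mM Tris-HCl pH 7.5, 50 mM NaCl, 2 mM MgCl2, 1 mM DTT, 0.01% Tween-20. Kinetic fluorescence increase, third minus first read.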

[12] = qHTS for differential inhibitors of proliferation of Plasmodium falciparum line GB4 (AID 1816); settings: Potency: Plasmodium falciparum GB4 proliferation inhibition;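 also: parasite growth measured after 72 h incubation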; also: potency is read from the fitted curve at half-maximal effect;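 as to activity change, negative = inhibition: 0% = vehicle DMSO and -100% = reference inhibitor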
[13] = Cell Viability - LYMP2-020 (AID 986);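 also: plate controls were DMSO only for no effect and tetraoctylammonium bromide at 92 µM for full effect; nearly all actives have a fitted effect of over 55% in size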
How it was run: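 Human lymphoblastoid LYMP2-020 cells (2500/well) preincubated 5 h at 37 C, then treated 24 h at 37 C. Viability measured as intracellular ATP by CellTiter-Glo luminescence after 30 min at room temperature; AC50 from Hill fits.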

[14] = Cell Viability - LYMP2-022 (AID 987);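 also: 0% = DMSO alone and full effect = tetraoctylammonium bromide at 92 µM; nearly all actives have a fitted effect of over 55% in size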
How it was run: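 LYMP2-022 lymphoblastoid cells (2500/well, complete medium) were treated with compounds for 24 hours at 37 C; intracellular ATP was then read by CellTiter-Glo luminescence after 30 min at room temperature. AC50 values were derived from Hill-equation fits.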

[15] = Cell Viability - LYMP2-024 (AID 988);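 also: plate controls were DMSO only for no effect and 92 µM tetraoctylammonium bromide for full effect; nearly all actives have a fitted effect of over 60% in size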
How it was run: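 Human lymphoblastoid LYMP2-024 cells (2500/well) rested 5 hr, then treated with compound for 24 hr at 37 C in complete medium. Viability was measured as intracellular ATP by CellTiter-Glo luminescence. AC50 values came from Hill-equation fits.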

[16] = Cell Viability - LYMP2-026 (AID 989); also: % is scaled to controls: 0 for no effect and ±100 for the full control effect; nearly all actives have a fitted effect of over 50% in size
How it was run: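 Human lymphoblastoid LYMP2-026 cells, 2500/well, exposed to compound 24 h at 37 C in complete medium. Viability as intracellular ATP by CellTiter-Glo luminescence; AC50 from Hill fits of qHTS concentration-response.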

[17] = Cell Viability - LYMP1-002 - Assay at 40 hr (AID 994);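 also: 0% = DMSO only and full inhibition = 92 µM tetraoctylammonium bromide; nearly all actives have a fitted effect of over 60% in size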
How it was run: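 LYMP1-002 human lymphoblastoid cells (2500/well, complete medium) were treated with compounds for 40 hr at 37 C. Intracellular ATP was measured by CellTiter-Glo luminescence, and AC50 values came from Hill-equation fits of concentration-response data; tetraoctylammonium bromide was the positive control.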

[18] = molecular target: alpha-glucosidase (Oryza sativa, rice) (UniProt Q653V4); test: Counterscreen for Glucocerebrosidase Inhibitors: qHTS Assay for Rice alpha-Glucosidase at pH 5.0 (AID 997);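 also: 0% = full activity with enzyme and -100% = basal without enzyme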
How it was run: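 Rice alpha-glucosidase (4 nM final) with 400 uM 4-methylumbelliferyl-alpha-D-glucopyranoside in citrate buffer pH 5.0, 20 min at room temperature, stopped at pH 10; fluorescence 365/440 nm, compounds 0.7 nM–77 uM, AC50 from Hill fits.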

[19] = measured here: cell count channel max response
[20] = measured here: lipid channel max response

CN(C)CCOC(c1ccccc1)c1ccccc1
inactive: outcome [1] | activity change, negative = inhibition ([2]; at 25.7 µM (top of the series)) -4.2% | activity change, negative = inhibition ([2]; at 57.5 µM (top of the series)) 0.806% | Potency [3] | Potency [4] | Potency [6] | Potency [7] | Potency [10]
active: Potency [5] 3.98 µM | Potency [8] 3.98 µM | Potency [9] 1 µM
-10.1% and 40.8%: max response [2, 19]
-13% and 41%: max response [2, 20]

CS(=O)(=O)Nc1ccc([N+](=O)[O-])cc1Oc1ccccc1
2.41% and 33.1%: max response [2, 20]
active: Potency [3] 39.8 µM
inactive: outcome [1] | activity change, negative = inhibition ([2]; at 25.7 µM (top of the series)) -1.76% | activity change, negative = inhibition ([2]; at 57.5 µM (top of the series)) 14.1% | Potency [4] | Potency [11] | Potency [5] | Potency [6] | Potency [7] | Potency [8] | Potency [10]
3.21% and 14.6%: max response [2, 19]

CCc1cccc2c3c([nH]c12)C(CC)(CC(=O)O)OCC3 (configuration not stated)
inactive: outcome [1] | activity change, negative = inhibition ([2]; at 57.5 µM (top of the series)) 2.38% and -6.74% | Potency [3] | Potency [4] | Potency [11] | Potency [5] | Potency [12] | Potency [6] | Potency [7] | Potency [8] | Potency [10]
1.96% and -60.6%: max response [2, 19]
5.72% and -61.2%: max response [2, 20]

Clc1ccc(C(c2ccccc2Cl)C(Cl)Cl)cc1 (configuration not stated)
22.4% and -18.8%: max response [2, 20]
inactive: outcome [13] | outcome [14] | outcome [15] | outcome [16] | outcome [1] | Potency [17] | activity change, negative = inhibition ([2]; at 57.5 µM (top of the series)) 11.4% and -0.0471% | Potency [3] | Potency [4] | Potency [11] | Potency [5] | Potency [12] | Potency [6] | Potency [7] | Potency [8] | Potency [10]
11% and -19.2%: max response [2, 19]

O=C(c1ccc(OCCN2CCCCC2)cc1)c1c(-c2ccc(O)cc2)sc2cc(O)ccc12
-4.93% and -10.5%: max response [2, 20]
inactive: outcome [1] | outcome [18] | activity change, negative = inhibition ([2]; at 25.7 µM (top of the series)) -1.98% | activity change, negative = inhibition ([2]; at 57.5 µM (top of the series)) 1.97% | Potency [3]
-4.67% and -13.2%: max response [2, 19]
active: Potency [5] 4.47 µM | Potency [12] 2 µM | Potency [6] 2.82 µM | Potency [7] 3.16 µM | Potency [9] 3.16 µM | Potency [10] 3.16 µM

NC(=O)NO
26.4%: max response [2, 20]
21%: max response [2, 19]
inactive: outcome [1] | outcome [18] | activity change, negative = inhibition ([2]; at 57.5 µM (top of the series)) 7.16% | Potency [3] | Potency [4] | Potency [11] | Potency [5] | Potency [12] | Potency [6] | Potency [7] | Potency [8] | Potency [9] | Potency [10]

CN1CCN(CCCN2c3ccccc3Sc3ccc(Cl)cc32)CC1
-2.79% and -1.33%: max response [2, 19]
inactive: outcome [1] | activity change, negative = inhibition ([2]; at 25.7 µM (top of the series)) -2.25% | activity change, negative = inhibition ([2]; at 57.5 µM (top of the series)) 2.24% | Potency [3] | Potency [4]
active: Potency [5] 5.01 µM | Potency [12] 10 µM | Potency [6] 6.31 µM | Potency [7] 12.6 µM | Potency [8] 11.2 µM | Potency [9] 4.47 µM | Potency [10] 12.6 µM
-5.2% and 2.08%: max response [2, 20]

C[C@](N)(Cc1ccc(O)c(O)c1)C(=O)O
active: Potency [3] 7.94 µM
42%: max response [2, 20]
inactive: outcome [1] | activity change, negative = inhibition ([2]; at 57.5 µM (top of the series)) 1.88% | Potency [4] | Potency [11] | Potency [5] | Potency [6] | Potency [7] | Potency [8] | Potency [10]
48.1%: max response [2, 19]

CCC1(C)CC(=O)NC1=O (configuration not stated)
inactive: activity change, negative = inhibition ([2]; at 57.5 µM (top of the series)) 5.33% and 1.46% | Potency [3] | Potency [4] | Potency [11] | Potency [5] | Potency [12] | Potency [6] | Potency [7] | Potency [8] | Potency [9] | Potency [10]
22.9% and 41%: max response [2, 20]
13.5% and 40.9%: max response [2, 19]

CC(C)NCC(O)COc1ccc(CCOCC2CC2)cc1 (configuration not stated)
active: Potency [5] 10 µM | Potency [9] 7.08 µM
-20.2%: max response [2, 20]
inactive: activity change, negative = inhibition ([2]; at 57.5 µM (top of the series)) -2.88% | Potency [3] | Potency [4] | Potency [11] | Potency [6] | Potency [7] | Potency [8] | Potency [10]
-16.9%: max response [2, 19]

Clc1ccccc1C(c1ccccc1)(c1ccccc1)n1ccnc1
active: Potency [5] 0.251 µM | Potency [12] 0.316 µM | Potency [6] 0.447 µM | Potency [7] 0.631 µM | Potency [8] 1.78 µM | Potency [9] 0.355 µM | Potency [10] 0.316 µM
-11.4% and 22.8%: max response [2, 20]
-13.7% and 9.45%: max response [2, 19]
inactive: outcome [1] | outcome [18] | activity change, negative = inhibition ([2]; at 25.7 µM (top of the series)) 2.04% | activity change, negative = inhibition ([2]; at 57.5 µM (top of the series)) 9.89% | Potency [3] | Potency [4]

Nc1nc2c(ncn2COC(CO)CO)c(=O)[nH]1
0.439% and 44.9%: max response [2, 19]
inactive: outcome [1] | activity change, negative = inhibition ([2]; at 25.7 µM (top of the series)) -0.899% | activity change, negative = inhibition ([2]; at 57.5 µM (top of the series)) -0.373% | Potency [3] | Potency [4] | Potency [5] | Potency [12] | Potency [6] | Potency [7] | Potency [8] | Potency [9] | Potency [10]
0.456% and 46.2%: max response [2, 20]

COc1nc(C)nc(Cl)c1NC1=NCCN1
-15%: max response [2, 20]
-13%: max response [2, 19]
inactive: outcome [1] | outcome [18] | activity change, negative = inhibition ([2]; at 25.7 µM (top of the series)) -2% | Potency [3] | Potency [4] | Potency [11] | Potency [5] | Potency [12] | Potency [6] | Potency [7] | Potency [8] | Potency [10]

CN1CCN2c3ccccc3Cc3ccccc3C2C1 (configuration not stated)
active: Potency [5] 10 µM | Potency [12] 12.6 µM | Potency [8] 7.08 µM | Potency [9] 5.62 µM | Potency [10] 12.6 µM
inactive: activity change, negative = inhibition ([2]; at 57.5 µM (top of the series)) 3.41% | Potency [3] | Potency [4] | Potency [11]
10.1%: max response [2, 19]
10.4%: max response [2, 20]

NS(=O)(=O)c1cc2c(cc1Cl)NCNS2(=O)=O
-3.42% and 12.6%: max response [2, 19]
inactive: outcome [13] | outcome [14] | outcome [15] | outcome [16] | outcome [1] | Potency [17] | activity change, negative = inhibition ([2]; at 25.7 µM (top of the series)) 0.69% | activity change, negative = inhibition ([2]; at 57.5 µM (top of the series)) 7.4% | Potency [4] | Potency [11] | Potency [5] | Potency [6] | Potency [7] | Potency [8] | Potency [10]
-4.41% and 24.1%: max response [2, 20]
